# Source: PubChem BioAssay
# HCV inh: inhibitors of hepatitis C virus infection; 340,000 compounds, 3.4% hits; Huh7.5.1 HCVcc-Cre infection, luciferase reporter, 44 h; Potency, µM (series often up to 41.8 µM), for inactives: top-dose activity change, negative = inhibition, usual class: inhibitors; note: potency is the fitted concentration of half-maximal effect
#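 Infectious HCVcc-Cre (~0.5 moi) was added to cells just after compound, with cells seeded 4 h earlier at 1,000 per well. Luciferase activity after 44 h culture reported infection; substrate was incubated 15 min at room temperature before reading.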
# HCMV antiviral: human cytomegalovirus inhibition; HFF cells, HCMV-luciferase reporter, 72 h; hits give low values; activity change, negative = inhibition, % at 57.5 µM; 410,000 compounds, 4.5% hits; AID 1259415; in the data active = activity change below about -60%; inconclusive = no clear call, values can overlap the other calls; inactive = above about -39%
#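 Two compound doses tested in HFFs infected with HCMV-luciferase, MOI 1 PFU/cell, 72 h at 37C. Lysate luminescence read with OneGlo; data normalized against buffer-only and 10uM Salinomycin inhibitor controls.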
# Lassa entry inh: inhibitors of Lassa virus binding or cell entry | Lassa virus pseudotype entry inhibition, cell reporter | AID 540256 | 300,000 compounds, 1.2% hits | Potency, µM (top dose mostly 37.9 µM), for the others: at the top dose activity change, negative = inhibition, actives largely listed as inhibitors; calls by dose curve; tested in HEK293 cells; note: potency is the fitted concentration of half-maximal effect; nearly all actives have a fitted effect of over 50% in size
# FMDV inh: foot and mouth disease virus antiviral activity | FMDV antiviral cell-based qHTS | Potency, µM (doses to about 57.9 µM), without a hit: at the highest dose activity change, negative = inhibition, usual class: inhibitors | AID 1159524 | 410,000 compounds, 1.2% hits; calls by dose curve; tested in HEK293T cells; note: read-out not given here; potency is the fitted concentration of half-maximal effect; nearly all actives have a fitted effect of over 45% in size
# FBPA Giardia inh: Giardia lamblia aldolase inhibition | purified Giardia FBPA | 290,000 compounds, 0.71% hits | A8B2U2 | Potency, µM (series often up to 59.6 µM), inactives show top-dose activity, negative = inhibition, actives largely listed as inhibitors; note: potency is the fitted concentration of half-maximal effect; nearly all actives have a fitted effect of over 55% in size
# Target sequence (A8B2U2 whole entry, looked up): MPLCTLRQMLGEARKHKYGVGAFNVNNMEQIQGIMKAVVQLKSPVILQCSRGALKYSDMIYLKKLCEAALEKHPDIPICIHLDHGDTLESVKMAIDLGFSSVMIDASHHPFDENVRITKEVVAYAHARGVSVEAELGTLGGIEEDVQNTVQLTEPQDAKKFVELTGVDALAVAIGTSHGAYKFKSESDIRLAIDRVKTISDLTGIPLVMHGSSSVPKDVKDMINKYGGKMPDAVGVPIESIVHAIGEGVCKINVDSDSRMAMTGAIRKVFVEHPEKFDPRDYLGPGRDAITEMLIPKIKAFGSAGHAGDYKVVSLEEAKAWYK
#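 40 nM FBPA preincubated 10 min at RT with compound (up to 57.5 uM final), then substrate plus GAPDH/TPI/NAD/arsenate coupling and diaphorase/resazurin added. Fluorescence read after 20 min at RT, 525/598 nm.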
# MARV entry inh: inhibitors of Marburg virus binding or cell entry; Marburg virus pseudotyped entry inhibition, cell reporter; Potency, µM (doses to about 37.8 µM), inactives show at the highest dose activity change, negative = inhibition, usual class: inhibitors; 300,000 compounds, 1.8% hits; calls by dose curve; tested in HEK293 cells; note: potency is the fitted concentration of half-maximal effect
# Starred values were filed as active, the others as inactive; u = inconclusive; x = no result given; + = active, no number; ! = repeats disagree; [ ] = remark or other dose. Most compounds without a hit are left out; they make up all but 8.3% or so of the library. Unless noted, calls come from the whole dose curve; as a rule, active = well fitted curve in the direction sought with a large enough effect; inconclusive = small, poorly fitted or top-dose-only effect, or another doubt; inactive = no such curve, though single readings can be large; an effect the other way counts as inactive or inconclusive. % is set by controls: 0 for no effect and ±100 for the full control effect.
SMILES,HCV inh,HCMV antiviral,Lassa entry inh,FMDV inh,FBPA Giardia inh,MARV entry inh
CCNc1nn2ccccc2c1/C=C(\C#N)C(=O)OCC,10µM*,-15,x,-17%,0%,x
O=C(NCCCN1CCOCC1)c1ccc2c(c1)N(Cc1ccccc1)C(=O)c1ccccc1S2,10%,0,2%[46.1 µM],2%,x,x
CCCCn1c(N)c(N(CCOC)C(=O)c2ccc(N3CCCC3=O)cc2)c(=O)[nH]c1=O,3%,-101*,x,-23%,x,x
Cc1ccc(OC(=O)CN2C(=O)c3ccccc3C2=O)cc1C,5%,-61*,24%[46.1 µM],-12%,14%,20%[46.1 µM]
CCOc1ccc(OCC(O)CNC2CCN(Cc3ccccc3)CC2)cc1 (centres undefined),u,-64*,6.3µM*,-17%,5%,1.6µM*
Oc1ccccc1CNc1ccc(Br)cn1,u,-105*,u,0%,-3%,u
COc1ccc(-c2nc(CCNC(=O)Cc3ccc(F)cc3)cs2)cc1,x,45,21%[46.1 µM],-16%,x,x
COc1ccc(C2c3ccc4ccccc4c3Oc3ncn(CCN(C)C)c(=N)c32)cc1 (centres undefined),2.8µM*,-99*,u,-18%,4%,8.9µM*
COc1ccc(C(=O)CC(Nc2ccc([N+](=O)[O-])cc2)c2ccc(Cl)cc2)cc1 (centres undefined),u,-88*,u,-16%,11%,u
CC1(Oc2ccc(Cl)cc2)CCN(Cc2ccc(-c3ccccn3)cc2)C1 (centres undefined),x,-82*,x,-22%,x,x
Cn1c(SC2=CS(=O)(=O)c3ccccc32)nc2ccccc21,6.3µM*,-98*,u,28µM*,0%,u
COc1cc2c(cc1NC(=S)Nc1cccc3ccccc13)oc1ccccc12,2.5µM*,26,16%,38%,-26%,2%
Cc1ccc(S(=O)(=O)NCC2CCC(C(=O)NCCc3ccccc3)CC2)cc1 (centres undefined),x,0,9%[46.1 µM],12%,x,x
CC(=O)c1c(C)nc(-c2ccc(Cl)cc2)nc1N=CN(C)C,1%,171,-5%,38%,u,-15%
CCOc1ccc(C(=O)Nc2ccc3oc(-c4ccc(C)cc4C)nc3c2)cc1Br,x,9,25%[46.1 µM],0%,x,x
Cc1ccccc1NC(=O)c1c(C)oc2ccc(O)c(CN3CCCCCC3)c12,x,-30,-21%[46.1 µM],-21%,x,u
CCN(CC)CCn1c(-c2ccccc2)nc2c(NCCO)nc(C)nc21,x,x,x,x,7%,x
COc1ccc(OCC(=O)Nc2nc(-c3ccc(Br)cc3)ns2)cc1,x,2,1%[46.1 µM],-6%,x,1%[46.1 µM]
N#Cc1ccc(CSc2nnc(-c3c[nH]c4ccccc34)n2-c2ccccc2)cc1,u,-64*,u,u,0%,2.5µM*
CCCn1c(SCC(=O)Nc2cccc(S(=O)(=O)N(C)C)c2)nc2ccccc2c1=O,u,-17,-16%[46.1 µM],11%,2%,11µM*
CCCc1cc(=O)[nH]c(SCc2nc(-c3ccc(OC)cc3)no2)n1,x,2,10%[46.1 µM],-6%,x,x
COC(=O)[C@@H]1[C@@H](C)N(CCc2cc(OC)c(OC)c(OC)c2)C(=O)N[C@H]1c1ccccc1,x,x,x,x,18%[12.9 µM],-31%[14.2 µM]
O=C(NCc1ccccc1Cl)c1cc2ccccc2o1,x,27,u,50%,x,6%[46.1 µM]
COc1ccc(C(=O)NNC(=S)NC(=O)c2cccs2)cc1,u,85,u,-8%,u,u
COC[C@H]1OC(=O)c2coc3c2[C@@]1(C)C1=C(C3=O)C2CCC(=O)[C@@]2(C)C[C@H]1OC(C)=O (some centres undefined),x,x,u,u,-17%,0.045µM*!
SMILES,HCV inh,HCMV antiviral,Lassa entry inh,FMDV inh,FBPA Giardia inh,MARV entry inh
CCOC(=O)Cn1nnnc1C(C(C)C)N(Cc1cccs1)Cc1cc2cc(C)ccc2[nH]c1=O (centres undefined),u,-11,u,u,-11%,9.2µM*
O=S(=O)(c1ccccc1)N1CCN(c2ncnc3sc(-c4ccccc4)cc23)CC1,9%,-15,6%,u,7%,u
CCCOc1ccc(NC(=O)c2c(-c3ccccc3)noc2C)cc1,14%,-3,x,-19%,1%,x
COc1cc2c(c(OC)c1OC)-c1ccc(O)c(=O)cc1[C@@H](NC(C)=O)CC2,-24%,-37,x,-17%,5%,x
O=C1c2cccc3cccc(c23)C(=O)N1c1nccs1,15%,-22,11%,-15%,0%,u
S=C1NCCN1c1ccc(Cl)cc1,x,-19,x,x,x,x
Cc1c(C(=O)N(C)Cc2ccccc2)sc2nc(-c3ccc(F)cc3)cn12,x,-82*,u,2%,x,x
CNC[C@@H](Cc1ccccc1)NC[C@@H](CC1CCCCC1)NCCCc1ccccc1,u,-101*,x,u,21%,x
O=c1[nH]c2ccccc2c(O)c1SCCO,23%,-30,-19%[46.1 µM],-7%,u,9%[46.1 µM]
CC[N+]1=C(C)C(C)(C)c2cc(C)ccc21,13µM*,-94*,x,u,-5%,x
CS(=O)(=O)c1sc2nc(-c3cccs3)cc(-c3ccccc3)c2c1N,8.9µM*,-8,-3%,-26%,2%,-20%
Cc1c(C(=O)O)[nH]c2ccc([N+](=O)[O-])cc12,10%,-15,-15%,14%,22%,u
COc1ccc(-c2coc3ncnc(N)c23)cc1,x,x,4%,x,x,x
COc1ccc(/C=N/NC(=O)c2ccoc2C)cc1OC,-6%,24,u,-12%,3%,6%
CCN1C(=NCCN2CCOCC2)N[C@@H](CCc2ccccc2)C(C(=O)OC)=C1C,x,x,x,x,-1%,x
COc1cccc(C(=O)N2CCc3c([nH]c4ccccc34)C2c2ccc(SC)cc2)c1 (centres undefined),x,-64*,u,-14%,x,x
O=C(Nc1ccc(-c2nc3ccccc3o2)cc1)c1cc(-n2cnnc2)ccc1Cl,u,-97*,u,-28%,0%,u
Cc1ccc(-n2ncc(C(=O)NC3CCCCC3)c2C2CCN(C(=O)OC(C)(C)C)CC2)cc1,x,6,u,-19%,x,x
Cc1nc(N2CCOCC2)c2nc(-c3ccccc3)n(CC(C)(C)CN(C)C)c2n1,x,x,x,x,4%,x
CN(CC(=O)Nc1ccc(Cl)c(C(F)(F)F)c1)C(=O)C1CC(=O)N(Cc2ccco2)C1 (centres undefined),0%,-90*,-1%,-5%,x,16%[46.1 µM]
CCOC(=O)c1c(NC(=O)/C=C/C(=O)O)sc(C)c1-c1ccc(F)cc1,-6%,-11,-22%,32µM*,u,-26%[46.1 µM]
Cc1noc(C)c1C(=O)N1CCC2(CC1)CN(c1cccc(-c3ccccc3)c1)C2,x,x,x,u,-9%,x
O=C(Nc1ccc(CN2CCOCC2)cc1)c1cc2ccccc2oc1=O,x,x,x,x,x,-3%
CCOc1ccc(NC(=O)Cn2nnc(C(=O)Nc3ccc(OCC)cc3)c2N)cc1,x,22,-9%[46.1 µM],31%,x,-5%[46.1 µM]
COc1cc2c(cc1OC)C(C)N(C(=S)NC(=O)c1ccccc1)CC2 (centres undefined),u,-61*,-15%,u,8%,-3%[46.1 µM]
COC(=O)Cn1c(=O)c2cccn2c2ccc(F)cc21,x,-7,6%[46.1 µM],-20%,x,-1%[46.1 µM]
